# Source: PubChem
# D1 antag: blocks dopamine activation of the human D1 receptor. P21728. HEK293 TREx D1 cells, calcium flux, dopamine EC80; hits give low values. activity change, negative = inhibition, % at 10 µM. 360,000 tested, 3.2% active; in the data active = activity change below about -30%
# Target sequence (P21728 whole entry, looked up): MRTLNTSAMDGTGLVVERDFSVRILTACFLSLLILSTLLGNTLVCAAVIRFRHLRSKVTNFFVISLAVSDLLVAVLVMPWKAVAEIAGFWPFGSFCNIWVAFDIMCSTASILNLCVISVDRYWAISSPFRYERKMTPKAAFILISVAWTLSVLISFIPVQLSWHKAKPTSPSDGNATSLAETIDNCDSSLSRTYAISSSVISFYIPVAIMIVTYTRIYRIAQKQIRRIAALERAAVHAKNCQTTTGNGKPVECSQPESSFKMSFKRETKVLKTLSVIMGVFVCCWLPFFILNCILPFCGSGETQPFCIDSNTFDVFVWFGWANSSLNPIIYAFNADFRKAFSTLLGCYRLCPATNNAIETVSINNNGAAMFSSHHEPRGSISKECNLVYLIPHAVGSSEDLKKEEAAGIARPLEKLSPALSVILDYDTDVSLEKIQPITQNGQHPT
#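 HEK293 T-REx cells expressing inducible, force-coupled D1 receptor; no-wash Ca dye, 30–90 min RT. Cmpd → 180 s read at 1 Hz → EC80 DA → 180 s read.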
# D1 potentiator: potentiators of human D1 dopamine receptor | AID 504651 | potentiation, % at 10 µM | P21728 | HEK293 TREx D1 cells, calcium flux, dopamine EC20 potentiation | 360,000 tested, 0.036% active; in the data active = potentiation above about 30%
# TRHR ag: activates the human TRH receptor | P34981 | TRHR cells, calcium flux fluo-8, FDSS agonist mode | activation, % at 2 µM | 360,000 tested, 0.18% active | AID 493084
#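 In this calcium-flux screen, cells bearing human TRHR are dye-loaded with fluo-8, baselined for 10 cycles, then exposed to library compounds; positive kinetic calcium responses during the agonist phase mark hits, with TRH as control.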
# D1 agonist: agonists of human D1 dopamine receptor; P21728; HEK293 T-REx D1 cells, calcium flux, agonist mode; activation, % at 2 µM; 360,000 tested, 1% active; AID 504660
#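 Agonism was scored from calcium flux recorded over 180 s (1 read/s) after pintool compound addition, following a 10-cycle baseline. Cells were inducible force-coupled HEK293 TREx D1, plated overnight at 30 C and loaded with no-wash calcium dye.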
# TRHR enhancer: TRH receptor (human) allosteric enhancement | P34981 | TRHR cells, fluo-8 calcium fluorescence, EC20 TRH enhancement | enhancement, % at 2 µM | 360,000 tested, 0.66% active; in the data active = enhancement above about 30%
#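 Enhancer read-out: after compound pinning and an initial kinetic agonist-mode read, an EC20 of TRH (10 nM final) was injected and fluo-8 calcium signal (Ex 480/Em 530) followed at 1 s/cycle for 100 cycles in TRHR-expressing cells.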
# Hits are given with their value; . = inactive; / = no result shown. Compounds with a hit are over-represented: about 4.6% of the library has one in this group of screens. Rule as the data show it, unless noted: active = activation above about 30%; inactive = the rest.
SMILES,D1 antag,D1 potentiator,TRHR ag,D1 agonist,TRHR enhancer
Oc1ccccc1CNCC12CC3CC(CC(C3)C1)C2,.,.,.,53,.
CCc1nn(CC(=O)NCCc2ccc(S(N)(=O)=O)cc2)c(=O)c2cc3sccc3n12,.,.,.,.,.
CCOC(=O)N1CCN(C(=O)C2CCN(CC3CCCCC3)CC2)CC1,.,.,.,.,.
COc1ccc(OC)c2c1CCC2=O,-65,.,.,.,.
CC1CCN(C(=O)CCc2nc3cc(S(=O)(=O)N(C)C)ccc3n2C)CC1,-32,.,.,.,.
CCc1ccc(-n2c3nc(=O)[nH]c(=O)c-3cc3c(C)nn(-c4ccccc4)c32)cc1,.,.,.,.,.
COc1cc(S(=O)(=O)N(Cc2ccccn2)Cc2ccccc2Cl)ccc1-n1cnnn1,.,.,.,.,.
Cc1c(C(=O)Nc2ccccc2)sc2nc[nH]c(=O)c12,-33,.,.,.,.
COc1ccc(CNC(=O)C(C)Sc2ccc(S(=O)(=O)N3CCOCC3)cn2)cc1 (configuration not stated),-32,.,.,.,.
Cc1cc(C)cc(C(=O)OCC(=O)N2CCCC2)c1,.,.,.,.,.
Cc1ccnc(SCC(=O)Nc2sc3c(c2C#N)CCCC3)n1,-33,.,.,.,.
CCCN(CCC)c1nc(N)nc(-c2cc(Cl)ccc2OC)n1,-75.2,.,.,.,.
CC(=O)c1cccc(NC(=O)/C(=C/c2ccco2)NC(=O)c2ccco2)c1,.,38.0,.,.,.
Cc1ccc2nc(N3CCC(C(=O)N4CCN(c5cccc(Cl)c5)CC4)CC3)[nH]c2c1,.,.,.,43,.
CC1CCCC(C)N1NC(=O)c1cccc(S(=O)(=O)N2CCc3ccccc32)c1 (configuration not stated),.,.,.,.,.
Cc1cccc(OCC(=O)NCC2(N3CCN(C)CC3)CCCCC2)c1,.,.,.,.,.
CC(=O)c1cccc(OCC(O)CNCCc2ccc(Cl)cc2)c1 (configuration not stated),.,.,.,.,.
O=C1Nc2ccc(S(=O)(=O)NCCCO)c3cccc1c23,.,.,.,.,.
COc1ccc(CCNC(=O)c2c(C)oc3ncn(CC(C)C)c(=O)c23)c(OC)c1,-30,.,.,.,.
Cc1ccc(C(=O)N2CCN(c3nc4ccccc4n3C)CC2)cc1,.,.,.,.,.
CSc1nnc(N2C(=O)C(O)=C(C(=O)c3ccco3)C2c2ccc(F)cc2)s1 (configuration not stated),.,.,36.4,128.0,.
CCN(CC)C(=O)CSC(Nc1ccc(F)cc1)=C(C#N)C#N,.,.,.,.,.
COc1ccccc1C(=O)n1nc(-c2ccco2)nc1NCc1ccc(Cl)cc1,.,.,.,.,.
COc1cccc(C2=NOC(C(=O)Nc3ccc4c(c3)OCO4)C2)c1 (configuration not stated),.,.,.,.,.
COc1ccc(COC(=O)c2ccc(Br)c(S(=O)(=O)N3CCOCC3)c2)cc1F,.,.,.,.,.
SMILES,D1 antag,D1 potentiator,TRHR ag,D1 agonist,TRHR enhancer
O=C1C=C(c2ccc(C(=O)O)cc2)C[C@@H](c2ccc(Cl)cc2)C1,.,.,.,.,.
COc1cccc(-c2csc(N3CCN(C(=S)Nc4ccccc4)CC3)n2)c1,.,.,.,.,.
Cc1oc(C)c(C(=O)O)c1COc1ccc(C(=O)O)cc1,.,.,.,.,.
CCC1(c2ccccc2)NC(=O)N(CC(=O)N2CC(=O)Nc3ccccc32)C1=O (configuration not stated),.,.,.,.,.
CCN(CC)CCCNC(=O)CSc1nc(-c2ccc(F)cc2)cc(C(F)(F)F)n1,-41,.,.,.,.
O=C(NCCCN1CCN(c2cccc(Cl)c2)CC1)c1ccc2nc(Cc3ccccc3)oc2c1,-32.6,.,.,.,.
Cc1ccc(S(=O)(=O)N2CCN(Cc3ccco3)CC2)c(C)c1,.,37.5,.,.,.
COc1ccc(NS(=O)(=O)c2csc(C(=O)Nc3ccccc3)c2)cc1,-42.0,.,.,.,.
CCOC(=O)C1=C(C)N=c2s/c(=C\c3ccc(OCC(=O)O)cc3)c(=O)n2C1c1ccccc1OC (configuration not stated),.,.,.,.,.
CCc1cc2c(C)cc(=O)oc2cc1Oc1ncccc1[N+](=O)[O-],.,.,.,.,.
CC1OC2(C)OC(=N)C1(C#N)C(C#N)(C#N)C2c1ccccc1 (configuration not stated),-35.4,.,.,.,.
N#C/C(=C(/O)COc1ccc(Cl)cc1)c1nc2ccccc2s1,.,.,.,.,.
COc1cccc(CC(=O)Nc2c(C(=O)N3CCN(c4ccccc4)CC3)oc3ccccc23)c1,.,.,.,.,.
